# From PubChem BioAssay
# Activity calls are given as the source filed them.
# Experiments:
# [1] = optical density shifts of acrAB sulA E. coli – strain DRC41, OD650, 48 h, E. coli filamentation inducer project, primary screen (AID 1152); details: higher = more signal, called active from +8 up or from −8 down;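 note: E. coli MC1000 strain DRC41 lacking acrAB efflux pump and sulA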
# [2] = probe aLefty1 binding on compound microarray – biochemical, small-molecule microarray, 635/667 nm fluorescence, primary screen (AID 1153); details: higher = more signal;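 note: score merges spot fluorescence with signal-to-noise ratio from the scanned slide images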
# [3] = plasmodial surface anion channel blockers, osmotic lysis – cell-based, P. falciparum Indochina, OD700, 1 h, primary screen (AID 1154); details: P. falciparum Indochina infected RBC osmotic lysis, higher = more signal, called active from +8 up or from −8 down
# [4] = plasmodial surface anion channel blockers, osmotic lysis – cell-based, P. falciparum Indochina, OD700, 2 h, primary screen (AID 1155);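 note: lysis reports solute entry through the parasite surface anion channel PSAC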; details: P. falciparum Indochina infected erythrocytes, higher = more signal, called active from +8 up or from −8 down
# [5] = changes in parasitized red cell lysis, either direction – P. falciparum Indochina, OD700, 3 h, PSAC antagonist project, primary screen (AID 1156); details: P. falciparum-infected erythrocytes, osmotic lysis, higher = more signal, called active from +8 up or from −8 down
# [6] = plasmodial surface anion channel blockers, osmotic lysis – cell-based, P. falciparum Indochina, OD700, 18 h, primary screen (AID 1157); details: P. falciparum Indochina infected erythrocytes, osmotic lysis OD700, 18 h; higher = more signal, called active from +8 up or from −8 down
# [7] = S6 kinase pathway phospho-S6 level changes – cell-based, A549, cytoblot, luminescence, serum-stimulated, primary screen (AID 1158); details: 5 h, higher = more signal;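 note: serum-stimulated A549 lung adenocarcinoma cells; signal is phosphorylated S6 detected by cytoblot immunostaining with HRP secondary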
# [8] = target: NADPH oxidase 2 (Homo sapiens) (UniProt P04839); test: compounds shifting NOX2 Amplex Red fluorescence – cell-based, HEK293-NOX2, PMA-stimulated, NOX inhibitor project, primary screen (AID 1159); details: 45 min, higher = more signal, called active from +8 up or from −8 down; note: test concentration not given here
# NADPH oxidase 2 (Homo sapiens), sequence (P04839 whole entry, looked up): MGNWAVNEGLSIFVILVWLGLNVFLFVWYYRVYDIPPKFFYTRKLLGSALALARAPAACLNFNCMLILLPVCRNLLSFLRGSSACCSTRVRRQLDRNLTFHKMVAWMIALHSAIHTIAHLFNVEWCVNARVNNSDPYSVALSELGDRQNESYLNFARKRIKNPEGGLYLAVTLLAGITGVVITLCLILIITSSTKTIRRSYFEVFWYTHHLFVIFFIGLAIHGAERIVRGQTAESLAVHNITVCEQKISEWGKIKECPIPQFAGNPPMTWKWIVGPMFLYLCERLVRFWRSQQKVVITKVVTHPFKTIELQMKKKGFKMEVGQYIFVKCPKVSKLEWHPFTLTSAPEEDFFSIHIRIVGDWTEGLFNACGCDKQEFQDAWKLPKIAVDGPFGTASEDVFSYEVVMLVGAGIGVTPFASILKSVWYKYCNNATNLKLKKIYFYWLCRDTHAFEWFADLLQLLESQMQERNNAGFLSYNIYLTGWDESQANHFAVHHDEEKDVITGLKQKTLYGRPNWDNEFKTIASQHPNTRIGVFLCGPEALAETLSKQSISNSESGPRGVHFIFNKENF
# [9] = target: NADPH oxidase 4 (Homo sapiens) (UniProt Q9NPH5); test: compounds shifting NOX4 Amplex Red fluorescence – cell-based, HEK293-NOX4, tetracycline-induced, NOX inhibitor project, primary screen (AID 1160); details: HEK293-NOX4, Amplex Red H2O2 fluorescence, 45 min; higher = more signal, called active from +8 up or from −8 down
# NADPH oxidase 4 (Homo sapiens), sequence (Q9NPH5 whole entry, looked up): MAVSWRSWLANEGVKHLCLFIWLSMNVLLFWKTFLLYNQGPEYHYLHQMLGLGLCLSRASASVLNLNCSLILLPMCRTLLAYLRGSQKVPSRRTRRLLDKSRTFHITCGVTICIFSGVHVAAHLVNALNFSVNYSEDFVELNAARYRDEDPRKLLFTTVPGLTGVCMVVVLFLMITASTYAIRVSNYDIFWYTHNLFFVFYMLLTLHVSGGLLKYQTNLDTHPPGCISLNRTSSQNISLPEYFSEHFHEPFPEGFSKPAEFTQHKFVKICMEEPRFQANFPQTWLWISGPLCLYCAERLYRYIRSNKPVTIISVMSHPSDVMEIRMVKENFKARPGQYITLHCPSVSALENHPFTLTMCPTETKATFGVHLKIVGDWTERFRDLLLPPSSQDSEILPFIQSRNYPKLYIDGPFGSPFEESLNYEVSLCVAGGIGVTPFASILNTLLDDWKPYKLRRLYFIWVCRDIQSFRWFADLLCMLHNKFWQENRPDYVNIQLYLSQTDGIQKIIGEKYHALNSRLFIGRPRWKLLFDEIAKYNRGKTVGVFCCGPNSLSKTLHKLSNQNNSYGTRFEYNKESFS
# [10] = target: NADPH oxidase 5 (Homo sapiens) (UniProt Q96PH1); test: compounds shifting NOX5 Amplex Red fluorescence – cell-based, HEK293-NOX5, NOX inhibitor project, primary screen (AID 1161); details: HEK293-NOX5, ionomycin, 45 min, higher = more signal
# NADPH oxidase 5 (Homo sapiens), sequence (Q96PH1 whole entry, looked up): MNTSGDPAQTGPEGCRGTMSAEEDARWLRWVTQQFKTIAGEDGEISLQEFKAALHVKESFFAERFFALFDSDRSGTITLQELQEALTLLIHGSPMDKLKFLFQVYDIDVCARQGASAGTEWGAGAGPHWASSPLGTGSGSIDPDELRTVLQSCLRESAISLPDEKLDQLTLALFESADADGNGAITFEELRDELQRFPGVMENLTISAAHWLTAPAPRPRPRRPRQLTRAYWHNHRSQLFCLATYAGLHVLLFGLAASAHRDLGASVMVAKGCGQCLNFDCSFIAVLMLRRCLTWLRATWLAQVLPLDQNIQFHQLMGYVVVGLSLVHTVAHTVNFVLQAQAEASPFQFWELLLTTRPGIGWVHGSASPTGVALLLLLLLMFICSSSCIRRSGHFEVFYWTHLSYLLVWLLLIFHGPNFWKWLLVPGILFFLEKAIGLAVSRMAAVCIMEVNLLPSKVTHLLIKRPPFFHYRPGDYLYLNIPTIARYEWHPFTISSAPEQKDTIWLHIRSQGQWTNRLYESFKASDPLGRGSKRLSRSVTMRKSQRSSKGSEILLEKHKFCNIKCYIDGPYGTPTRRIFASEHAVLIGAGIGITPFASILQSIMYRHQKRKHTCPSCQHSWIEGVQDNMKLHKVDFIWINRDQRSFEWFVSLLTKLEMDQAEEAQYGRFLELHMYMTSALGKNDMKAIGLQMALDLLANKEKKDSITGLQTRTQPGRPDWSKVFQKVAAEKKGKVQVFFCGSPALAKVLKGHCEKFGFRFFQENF
# [11] = compound effects on lung adenocarcinoma cell viability – A549, calcein-AM fluorescence, 48 h, basal, profiling panel (AID 1162); details: higher = more signal; note: test concentration not given here
# [12] = compound effects on differentiated 3T3-L1 adipocyte viability – cell-based, 3T3-L1 adipocytes, calcein-AM fluorescence, 48 h, basal, profiling panel (AID 1163); details: 3T3-L1 adipocytes viability, higher = more signal; note: test concentration not given here
# [13] = compound effects on hepatocellular carcinoma cell viability – HepG2, calcein-AM fluorescence, 48 h, basal, profiling panel (AID 1164); details: higher = more signal; note: test concentration not given here
# [14] = compound effects on multiple myeloma cell viability – MM1S, calcein-AM fluorescence, 48 h, basal, profiling panel (AID 1165); details: higher = more signal;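 note: viability of MM1S multiple myeloma cells under basal unstimulated conditions; test concentration not given here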
# [15] = calcein-AM signal in unstimulated myeloma cells – cell-based, calcein-AM fluorescence, 48 h, PK04 Diversity Set, profiling panel (AID 1166); details: RPMI8226 myeloma viability, higher = more signal;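 note: cells grown under basal conditions without added stimulus; test concentration not given here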
# [16] = JC-1 mitochondrial signal, unstimulated HepG2 cells – cell-based, JC-1 fluorescence, 24 h, 100 nL compound, profiling panel (AID 1167); details: HepG2 mitochondrial potential, higher = more signal; note: test concentration not given here
# [17] = JC-1 mitochondrial signal, unstimulated adipocytes – cell-based, JC-1 fluorescence, 3T3-L1 adipocytes, 24 h, 100 nL compound, profiling panel (AID 1168); details: JC-1 mitochondrial fluorescence, higher = more signal, called active from +8 up or from −8 down; note: test concentration not given here
# [18] = JC-1 mitochondrial signal, unstimulated myeloma cells – cell-based, JC-1 fluorescence, RPMI8226, 24 h, 100 nL compound, profiling panel (AID 1169); details: JC-1 mitochondrial potential fluorescence, higher = more signal; note: test concentration not given here
# [19] = JC-1 mitochondrial signal, unstimulated MM1S myeloma – cell-based, JC-1 fluorescence, 24 h, 100 nL compound, profiling panel (AID 1170); details: MM1S mitochondrial potential, higher = more signal; note: test concentration not given here
# [20] = resazurin metabolic signal in A549 cells – cell-based, resazurin fluorescence, 24 h, PK04 Diversity Set, profiling panel (AID 1171); details: A549 viability, higher = more signal, called active from +8 up or from −8 down; note: test concentration not given here
Structure (SMILES),z-score [1],composite z-score [2],z-score [3],z-score [4],z-score [5],z-score [6],z-score [7],z-score [8],z-score [9],z-score [10],z-score [11],z-score [12],z-score [13],z-score [14],z-score [15],z-score [16],z-score [17],z-score [18],z-score [19],z-score [20]
NC(=O)NCC#Cc1ccc2c(c1)[C@]1(C(=O)N2)[C@H](c2ccccc2OCCO)N2[C@H](c3ccccc3)[C@H](c3ccccc3)OC(=O)[C@H]2[C@@H]1C(=O)Nc1nc2ccccc2s1,0.726 (inactive),0.0692,1.19 (inactive),1.36 (inactive),-5.62 (inactive),1.28 (inactive),-0.0906,1.95 (inactive),1.32 (inactive),0.883,0.334,0.226,-0.126,0.0225,-0.048,-2.78,2.99 (inactive),-0.885,-1.73,0.659 (inactive)
COc1cc2c(cc1OC)CN(C(=O)[C@@H]1[C@H]3C(=O)O[C@H](c4ccccc4)[C@H](c4ccccc4)N3[C@H](c3ccccc3OCCO)[C@@]13C(=O)Nc1ccc(C#CCCO)cc13)CC2,0.761 (inactive),0.751,2.28 (inactive),1.05 (inactive),0.85 (inactive),0.565 (inactive),0.212,1.29 (inactive),1.15 (inactive),0.301,1.26,0.784,0.665,-0.777,-0.803,0.453,1.2 (inactive),-1.21,-0.107,1.28 (inactive)
COc1ccccc1CN1C(=O)c2ccccc2[C@@H](C(=O)NC2CC2)[C@@H]1c1ccc(CO)cc1,0.818 (inactive),0.16,2.49 (inactive),0.873 (inactive),1.59 (inactive),0.818 (inactive),-0.291,0.211 (inactive),0.48 (inactive),0.718,1.44,-0.348,1.26,0.467,-0.376,2.33,0.171 (inactive),0.371,-0.0698,0.469 (inactive)
COC(=O)[C@H](Cc1ccccc1)N[C@@H](/C=C/C1CC1)[C@H](O)Cc1ccccc1,0.0327 (inactive),-0.239,0.738 (inactive),0.229 (inactive),-0.592 (inactive),0.428 (inactive),-0.162,0.42 (inactive),-0.135 (inactive),-1.41,0.168,-0.0648,-0.438,-0.608,-0.507,-0.908,-0.124 (inactive),-1.17,-0.594,0.778 (inactive)
O=C(CS)NCCCCCCNC(=O)[C@@H]1C[C@@H]2C(=O)NCC(=O)N2[C@@H]1c1cccc(OCCO)c1,0.74 (inactive),-0.887,3.29 (inactive),0.156 (inactive),2.38 (inactive),0.104 (inactive),0.59,1.54 (inactive),0.845 (inactive),0.711,0.861,-0.356,0.381,0.38,0.754,0.502,0.475 (inactive),0.116,-0.502,-0.489 (inactive)
CC(CO)N1C(=O)[C@@H]2C3C(=O)OCCC/C=C\[C@H]3OC23C=CCN(C(C)(C)C)C(=O)[C@@H]13 (stereo not given in full),0.458 (inactive),-0.0984,0.943 (inactive),0.752 (inactive),2.51 (inactive),0.477 (inactive),-0.0054,0.89 (inactive),-0.437 (inactive),0.886,-0.241,-0.557,0.775,1.41,0.995,0.285,0.521 (inactive),-0.458,-1.26,-0.717 (inactive)
C=C(C)[C@@H]1CC=C(C(O)C2C=CC3C(=O)N(C)C(=O)C3N2Nc2ccccc2)CC1 (stereo not given in full),-1.54 (inactive),0.42,1.89 (inactive),0.344 (inactive),0.683 (inactive),1.59 (inactive),-0.549,-1.1 (inactive),-2.76 (inactive),-2.23,-0.889,-1.16,-0.651,-1.36,0.0835,-0.9,4.5 (inactive),-0.334,-0.0333,0.392 (inactive)
CC#CC(=O)Oc1ccccc1C=CC(=O)OCC,-0.158 (inactive),-0.0011,8.09 (active),1.47 (inactive),0.692 (inactive),0.903 (inactive),-0.275,-0.405 (inactive),-0.806 (inactive),1.8,-1.54,-0.228,-0.749,-3.27,-2.23,-0.739,0.161 (inactive),0.849,-0.259,1.5 (inactive)
O=C1N(Cc2ccccc2)c2ccccc2[C@@H]2OC(c3ccc(OCCCO)cc3)=N[C@]12CCS(=O)(=O)c1ccccc1,-0.355 (inactive),0.387,24.7 (active),13.3 (active),1.79 (inactive),1.57 (inactive),0.0582,0.22 (inactive),1.32 (inactive),1.96,-0.221,0.0205,0.455,-0.527,0.144,-1.33,1.86 (inactive),-0.669,-0.605,0.404 (inactive)
